Assay results as given in PubChem BioAssay AID1851 (National Center for Advancing Translational Sciences (NCATS), 2009).
About 4,000 (25%) of roughly 16,000 compounds were called active. Another 26% or so got no clear call; they are omitted. Calls follow the shape of the dose curve; as a rule, active = well fitted curve in the direction sought with a large enough effect; inconclusive = small, poorly fitted or top-dose-only effect, or effect the other way; inactive = no such curve, though single readings can be large or run the other way. These entries were drawn from the full list.

Each compound was assayed against Cytochrome P450 2C9 (Homo sapiens) (UniProt P11712) (assay: Cytochrome panel assay with activity outcomes). Settings: recombinant CYP, pro-luciferin dealkylation, luminescence, p450-cyp2c9; series mostly up to 57.1 µM; activity, negative = inhibition: at the top concentration.
Sequence of Cytochrome P450 2C9 (Homo sapiens) (P11712 whole entry, looked up): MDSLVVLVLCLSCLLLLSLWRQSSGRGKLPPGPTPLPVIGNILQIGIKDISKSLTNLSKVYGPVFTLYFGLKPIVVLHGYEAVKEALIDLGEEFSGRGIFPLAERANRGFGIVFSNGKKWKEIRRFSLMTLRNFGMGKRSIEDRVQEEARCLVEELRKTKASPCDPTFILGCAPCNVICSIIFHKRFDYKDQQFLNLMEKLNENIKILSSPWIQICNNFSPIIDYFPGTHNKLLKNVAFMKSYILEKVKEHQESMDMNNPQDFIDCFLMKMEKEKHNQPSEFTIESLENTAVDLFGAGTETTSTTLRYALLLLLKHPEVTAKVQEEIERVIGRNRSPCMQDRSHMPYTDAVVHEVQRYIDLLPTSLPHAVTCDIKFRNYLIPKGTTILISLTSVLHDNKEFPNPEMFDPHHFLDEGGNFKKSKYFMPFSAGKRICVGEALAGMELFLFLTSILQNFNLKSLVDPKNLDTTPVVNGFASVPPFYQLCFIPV
% is scaled to controls: 0 for no effect and ±100 for the full control effect.

Row | SMILES | activity, negative = inhibition | AC50
1 | CC[C@]1([C@H]2O[C@@H]([C@@H]3O[C@](O)(CO)[C@@H](C)C[C@H]3C)C[C@H]2C)CC[C@@H]([C@]2(C)CC[C@@]3(C[C@@H](O)[C@@H](C)[C@@H]([C@H](C)[C@H](OC)[C@H](C)C(=O)O)O3)O2)O1 | 2.5% [at 25.6 µM] (inactive) | 
2 | Cc1c(OCC(F)(F)F)ccnc1CS(=O)c1nc2ccccc2[nH]1 (stereo unspecified) | -13.7% [at 25.6 µM] (inactive) | 
3 | COc1cc(OC)c(/C=C2/C(=O)Nc3ccccc32)c(OC)c1 |  | 25.1 µM (active)
4 | Brc1c(NC2=NCCN2)ccc2nccnc12 | -26.3% (inactive) | 
5 | COc1cc([C@@H](O)CN)ccc1O | -10.9% (inactive) | 
6 | CCN1CCC2(CC1)NC(CO)(CO)CO2 | 0.863% (inactive) | 
7 | CCCCn1c(O)c(C(CC)=NCc2ccc(F)cc2)c(=O)[nH]c1=O |  | 3.55 µM (active)
8 | CCCCC1(CCCC)C(=O)NC(=Nc2cccc(C)c2)NC1=O |  | 5.01 µM (active)
9 | COc1ccccc1CN1CCCC2(CCN(C(=O)Oc3ccccc3)CC2)C1 | 2.58% (inactive) | 
10 | CC1=C(CC[C@H](C)CO)O[C@@H]2C[C@@H]3[C@H]4CC[C@H]5C[C@@H](O)CC[C@]5(C)[C@@H]4CC(=O)[C@@]3(C)[C@@H]12 | -6.29% [at 11.4 µM] (inactive) | 
11 | O=[N+]([O-])c1cc(O)c(O)c([N+](=O)[O-])c1 |  | 0.794 µM (active)
12 | CNC(=O)Oc1ccc2c(c1)[C@@]1(C)CCN(C)[C@@H]1N2C | 28.3% [at 25.6 µM] (inactive) | 
13 | O=C(Oc1ccccc1)N1CCC2(CC1)CN(Cc1ccncc1)C2 |  | 3.16 µM (active)
14 | CN1CC[C@@]2(CCCN(C(=O)c3ccncc3)C2)C1 | 2.79% (inactive) | 
15 | c1cc2cc(c1)C[n+]1ccc(c3ccccc31)NCc1ccc(cc1)CNc1cc[n+](c3ccccc13)C2 |  | 2.51 µM (active)
16 | C(=NC12CN3CN(CN(C3)C1)C2)c1cccs1 | -20.8% (inactive) | 
17 | CN(C)c1ccc(NC(=O)CN2C(=O)CN=C(c3ccccc3)c3ccccc32)cc1 | -4.06% (inactive) | 
18 | COC(=O)N1CCC2(CCCN(C)C2)CC1 | 5.87% (inactive) | 
19 | COC(=O)c1[nH]c2ccc(Br)cc2c1NC(=O)Oc1ccccc1 |  | 8.91 µM (active)
20 | CO[C@H]1[C@H](O)[C@H](O[C@@H]2[C@H](Oc3cccc4c(O)c5c(=O)oc6ccc(C)c7c(=O)oc(c34)c5c67)O[C@@H](C)[C@H](O)[C@H]2O)O[C@@H](C)[C@@H]1O | -7.14% [at 11.4 µM] (inactive) | 
21 | S=C=Nc1cccc(C2(N3CCCCC3)CCCCC2)c1 | -2.74% (inactive) | 
22 | CC[N+](CC)(CCCNC1=CC(=O)C(NCCC[N+](CC)(CC)Cc2ccccc2)=CC1=O)Cc1ccccc1 | 10.8% (inactive) | 

Row | SMILES | activity, negative = inhibition | AC50
23 | O=C(O)CNC(=O)[C@@H](CS)Cc1ccccc1 | 28.1% (inactive) | 
24 | CC(=O)[C@@H]1CC[C@@H]2[C@@H]3CC=C4C[C@H](OS(=O)(=O)O)CC[C@@]4(C)[C@H]3CC[C@]21C | -6.99% (inactive) | 
25 | N#C/C(=C\c1ccc(O)c(O)c1)C(=O)NCCCNC(=O)/C(C#N)=C/c1ccc(O)c(O)c1 | 8.74% (inactive) | 
26 | O=C(O)[C@H]1[C@H](C(=O)O)[C@H]2CC[C@@H]1O2 | 5.98% (inactive) | 
27 | O=C(O)C(C(=O)O)P(=S)(S)c1ccccc1 (stereo unspecified) | 4.02% [at 11.4 µM] (inactive) | 
28 | CCOC(=O)c1ncn2c1CN(C)C(=O)c1cc(F)ccc1-2 | 0.585% (inactive) | 
29 | NC(N)=NC(=O)c1nc(Cl)c(N)nc1N | 12.1% (inactive) | 
30 | [N-]=[N+]=CC(=O)CC[C@H](N)C(=O)O | 26.7% [at 11.4 µM] (inactive) | 
31 | c1cnc(N2CCC3(CCNCC3)CC2)nc1 | inactive | 
32 | Cc1cccc(NC(=S)NC2CC3CCCC(C2)N3Cc2cccs2)c1 (stereo unspecified) | inactive | 
33 | O[C@@H](c1cc(-c2ccccc2)nc2c1ccc1ccccc12)[C@@H]1CCCCN1 | -8.99% [at 11.4 µM] (inactive) | 
34 | Cn1c(O)c(C(c2ccccn2)c2c(O)n(C)c(=S)[nH]c2=O)c(=O)[nH]c1=S | -3.3% (inactive) | 
35 | S=C(S)N1CCCC1 |  | 20 µM (active)
36 | C[C@H](N)Cc1c[nH]c2ccc(OCc3cccs3)cc12 | inactive | 
37 | CN1CCc2cc3c(cc2[C@@H]1[C@@H]1OC(=O)c2c1ccc1c2OCO1)OCO3 | inactive | 
38 | NC(=NCc1ccc(Cl)cc1)SCCCc1cnc[nH]1 |  | 12.6 µM (active)
39 | N=C(N)n1cc(/C=N\N=C(N)N)cn1 | 5.35% [at 11.4 µM] (inactive) | 
40 | Nc1ccccc1O.O.O=C(O)[C@H]1[O][Sb][O][C@H]1C(=O)O | 14.2% [at 11.4 µM] (inactive) | 
41 | CC(C)C[C@H]1C(=O)N2CCC[C@@H]2[C@@]2(O)O[C@](NC(=O)[C@@H]3C=C4c5cccc6[nH]cc(c56)C[C@@H]4N(C)C3)(C(C)C)C(=O)N12 | -20.9% [at 25.6 µM] (inactive) | 
42 | Cc1nc(N)sc1CCN | inactive | 
43 | C[C@@H]1OC=C2[C@@H](O)[C@H]3O[C@H]3C(=O)[C@@]23[C@H]1[C@H]1C2=C([C@@H](O)[C@H]4O[C@@H]4C2=O)[C@@H]3O[C@@H]1C | 19.8% [at 11.4 µM] (inactive) | 
44 | C[C@@]12CC[C@@H]3c4ccc(O)cc4C[C@H](CCCCCCCCCS(=O)CCCC(F)(F)C(F)(F)F)[C@H]3[C@@H]1CC[C@@H]2O (stereo partly specified) | -9.41% (inactive) | 

Row | SMILES | activity, negative = inhibition | AC50
45 | NCC#Cc1ccccc1 |  | 10 µM (active)
46 | c1ccc2cc(CC3=NCCN3)ccc2c1 | 17.4% (inactive) | 
47 | c1cc(C2N3CCCN2CC3)ccn1 (stereo unspecified) | 9.12% [at 11.4 µM] (inactive) | 
48 | O=C(NC1CCCCC1)NC1CC2CCC(C1)N2Cc1nnnn1Cc1ccc2c(c1)OCO2 (stereo unspecified) |  | 14.1 µM (active)
49 | C[C@H](N)[C@@H](O)c1ccccc1 | -10.4% [at 25.6 µM] (inactive) | 
50 | C[C@]1(O)CC[C@H]2[C@@H]3[C@@H](O)CC4=CC(=O)CC[C@@]4(C)[C@H]3CC[C@]21C | 14% [at 11.4 µM] (inactive) | 
51 | O=C1CCCN1CC#CCN1CCCC1 |  | 2 µM (active)
52 | C[N+](C)(C)[C@H](Cc1c[nH]c(=S)[nH]1)C(=O)O | 11.9% [at 11.4 µM] (inactive) | 
53 | CC(C)CNC(=S)NC1CC2CCCC(C1)N2Cc1ccco1 (stereo unspecified) |  | 2.82 µM (active)
54 | CCC(COC(=O)NC)NC(=O)Oc1ccccc1 (stereo unspecified) | 21.5% (inactive) | 
55 | c1ccc2c(c1)-c1ccccc1C2N1CC2CCC(CC2)C1 | -14.3% [at 11.4 µM] (inactive) | 
56 | NCC[C@H](O)C(=O)N[C@H]1C[C@@H](N)[C@@H](O[C@H]2O[C@@H](CN)[C@@H](O)[C@@H](O)[C@@H]2N)[C@@H](O[C@H]2O[C@@H](CO)[C@@H](O)[C@@H]2O)[C@@H]1O | -2.49% [at 25.6 µM] (inactive) | 
57 | NCCCN1CCN(c2ccccc2)CC1 | 3.16% [at 11.4 µM] (inactive) | 
58 | COC(=O)N1CCC2(CCN(CC(C)C)CC2)CC1 | 2.36% (inactive) | 
59 | COC(=O)[C@@]1(Cc2ccc(F)cc2)[C@H]2c3cc(C(=O)N(C)C)[nH]c3C[C@H]2CN1C(=O)c1ccccc1 |  | 10 µM (active)
60 | N#C/C(=C\c1ccc(O)c(O)c1)C(N)=S | -22.3% (inactive) | 
61 | CCC1=C(C[C@H]2NCCc3ccccc32)C[C@@H]2c3cc(OC)c(OC)cc3CCN2C1 | -10.7% [at 11.4 µM] (inactive) | 
62 | CCCn1c(C)c(C(=O)c2ccc3ccccc3c2)c2ccccc21 | 6.27% (inactive) | 
63 | Clc1cccc(N2CCNCC2)c1 | inactive | 
64 | COc1ccc2c3c1O[C@@H]1C(=O)CC[C@@]4(O)[C@@H](C2)N(CC2CC2)CC[C@]314 | -7.27% (inactive) | 
65 | COC(=O)C1=Nc2ccccc2/C1=C\c1c(O)n(-c2ccc(OC)cc2)c(=O)[nH]c1=O |  | 1.26 µM (active)
66 | C[C@@]12CC[C@H](O)C[C@@H]1CC[C@H]1[C@@H]2C[C@@H](O)[C@]2(C)[C@@H](C3=CC(=O)OC3)CC[C@]12O | 4.33% [at 25.6 µM] (inactive) | 

Row | SMILES | activity, negative = inhibition | AC50
67 | CC(=O)Nc1ccccc1C(=O)OCc1ccc(C(=O)c2ccccc2)cc1 |  | 3.55 µM (active)
68 | O=S(=O)(O)/C(=C\c1ccccc1)c1ccccc1 (tested in a mixture with another compound) | -14.8% [at 11.4 µM] (inactive) | 
69 | C=CCN1C(=O)NC(=O)/C(=C/c2cccn2C)C1=O | -22.7% (inactive) | 
70 | CCCN1CCO[C@@H]2c3cc(O)ccc3OC[C@@H]21 | -20.6% (inactive) | 
71 | CCN(CC)CCO[C@H]1CC[C@@]2(C)C(=CC[C@@H]3[C@H]2CC[C@]2(C)C(=O)CC[C@H]32)C1 | -1.59% (inactive) | 
72 | CO[C@@H]1CC=C2CCN3CCC4=C(CC(=O)OC4)[C@]23C1 | 11.3% (inactive) | 
73 | Nc1nnnn1CCO | -3.83% [at 11.4 µM] (inactive) | 
74 | C[C@H]1[C@H](NC(=O)/C(=N/OC(C)(C)C(=O)O)c2csc(N)n2)C(=O)N1S(=O)(=O)O (stereo in doubt) | inactive | 
75 | COc1c2c(cc3c1OCO3)CCN(C)C2 | 20.3% [at 25.6 µM] (inactive) | 
76 | CC(=O)C1=C(O)[C@@H]2[C@@H]3c4c[nH]c5cccc(c45)C[C@@H]3C(C)(C)N2C1=O |  | 31.6 µM (active)
77 | C1C[C@@H]2CN(CCCN3CCOCC3)[C@@H](C1)O2 | -4.7% [at 11.4 µM] (inactive) | 
78 | COC(=O)C[C@](O)(CCCC(C)(C)O)C(=O)O[C@@H]1C(OC)=C[C@]23CCCN2CCc2cc4c(cc2[C@H]13)OCO4 | -18% (inactive) | 
79 | CC(=O)OC1=CC2=CC[C@H]3[C@H]4CCC(=O)[C@@]4(C)CC(=O)[C@]3(S)[C@]2(C)CC1 | 4.96% [at 11.4 µM] (inactive) | 
80 | NC[C@@H](O)CSP(=O)(O)O | 10.5% [at 11.4 µM] (inactive) | 
81 | O=[N+]([O-])c1cc(-c2ccc([As](=O)(O)O)cc2)ccc1[As](=O)(O)O | 16.8% [at 11.4 µM] (inactive) | 
82 | C[C@@H]1O[C@H](OC2[C@@H](O)[C@H](O)C(O)[C@H](O)[C@H]2O)[C@@H](N)C[C@@H]1N=C(N)C(=O)O (stereo partly specified) | 0.868% [at 11.4 µM] (inactive) | 
83 | COc1cc(CCN)c(OC)c(OC)c1 | -1.31% [at 11.4 µM] (inactive) | 
84 | CN1[C@H](CC(=O)c2ccccc2)CCC[C@H]1C[C@H](O)c1ccccc1 | -7.25% (inactive) | 
85 | CC(C)COc1ccc(C2(C#N)CC[N+](C)(C)CC2)cc1 | 11.5% (inactive) | 
86 | c1ccc(N2CC3(CCNCC3)C2)cc1 | -15.5% (inactive) | 
